Some test systems named below: HT29 colon; SNB-75 CNS; SNB-19 CNS; U251 CNS; PC-3 prostate; SK-MEL-5 melanoma; UACC-62 melanoma; LOX IMVI melanoma; SK-MEL-28 melanoma; SN12C renal; UO-31 renal; TK-10 renal; ACHN renal; CAKI-1 renal; A498 renal; CCRF-CEM leukemia; MOLT-4 leukemia; SR leukemia; SK-MEL-2 melanoma; EKVX NSCLC.
What all share (test): NCI-60 one-dose screen, 48 h (100 = growth as untreated, 0 = no growth, -100 = all killed)
What all share (conditions): 10 µM

Compounds without any hit were thinned out: in the full panel of roughly 83,000, 20% have a hit.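 For each line, cells grew in 96-well plates with the test compound present at a single concentration for 48 hours.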 Values without a mark were called inactive. Calls of active or inactive are those of the source. The calls were made as follows: active = growth percent below 10; inactive = the rest.

`CCCCCCCCCCCCCCCC(=O)OC1[C@@H](OC(=O)CCCCCCCCCCCCCCC)[C@@H](C(=O)N[C@@H](CCCCN)C(=O)OC)O[C@H]1n1cnc2c(=O)[nH]c(NC(=O)C(C)C)nc21` (some centres undefined): the growth was 98.2% with HT29 colon; 94.1% in the assay on SNB-75 CNS; 93.5% in the assay on SNB-19 CNS; 90.2% in the assay with U251 CNS; 103% in the assay on PC-3 prostate; 101% in the assay on SK-MEL-5 melanoma. Besides, the growth in the assay with UACC-62 melanoma was 111%; in the assay with LOX IMVI melanoma it was 93.5%; in the assay on SK-MEL-28 melanoma, 113%; in the assay on SN12C renal, 105%; with UO-31 renal it was 87.1%; in the assay with TK-10 renal, 101%. Moreover, the growth in the assay on ACHN renal is 102%; in the assay on CAKI-1 renal, 94%; in the assay with A498 renal, 98.1%; in the assay with CCRF-CEM leukemia, 86%; in the assay on MOLT-4 leukemia it was 93.4%; in the assay on SR leukemia it was 9.69% (active).
With `CN(C)Cc1cn(-c2ncc(-c3ccc(C(F)(F)F)cc3)c(NC3CCCCCC3)n2)nn1`, the growth with HT29 colon was 31%; in the assay on SNB-75 CNS, 72.9%; in the assay on SNB-19 CNS, 92.1%; with U251 CNS it was 73.3%; in the assay with PC-3 prostate, 77.5%; in the assay on SK-MEL-5 melanoma, 80.6%. For the same compound, the growth in the assay with UACC-62 melanoma is 97.6%; in the assay on LOX IMVI melanoma, 95.7%; in the assay on SK-MEL-28 melanoma, 97.4%; in the assay with SN12C renal, 87.5%; in the assay with UO-31 renal, 42.9%; in the assay on TK-10 renal, 85.2%. The growth with ACHN renal is 92.1%; with CAKI-1 renal, 84.7%; in the assay on A498 renal, 76.9%; with CCRF-CEM leukemia it was 80.6%; in the assay on MOLT-4 leukemia it was 74.8%; in the assay on SR leukemia it was 39.6%.
With `Cc1nc2ccc(CN(C)c3ccc(C(=O)N[C@@H](CCC(=O)O)C(=O)O)s3)cc2c(=O)[nH]1`, the growth in the assay with HT29 colon was 55.1%; in the assay on SNB-75 CNS, 43.4%; in the assay on SNB-19 CNS, 42.8%; in the assay on U251 CNS, 56.3%; in the assay with PC-3 prostate, 56.5%; in the assay on SK-MEL-5 melanoma, 28.7%. The growth in the assay on UACC-62 melanoma was 40.1%; in the assay on LOX IMVI melanoma, 26.8%; with SK-MEL-2 melanoma, 105%; in the assay on EKVX NSCLC it was 72.9%; with SN12C renal, 47.7%; with UO-31 renal, 39.9%. Also, the growth in the assay with TK-10 renal is 48.6%; with ACHN renal it was 34.1%; with CAKI-1 renal it was 28.5%; with A498 renal, 21.5%; in the assay on CCRF-CEM leukemia, 33.1%; with MOLT-4 leukemia it was 26.2%. Further, in the assay with SR leukemia, the growth was 44.6%.
For the compound `FC(F)(F)c1ccc(-c2cnc(-n3cc(COCCN4CCCCC4)nn3)nc2NC2CCCCCC2)cc1`, the growth was -73.1% (active) in the assay on HT29 colon; 11.5% in the assay with SNB-75 CNS; 84.2% in the assay on SNB-19 CNS; -74.5% (active) with U251 CNS; 7.37% (active) with PC-3 prostate; -91% (active) with SK-MEL-5 melanoma. The growth in the assay with UACC-62 melanoma is -79.2% (active); in the assay on LOX IMVI melanoma it was -55.8% (active); in the assay with SK-MEL-28 melanoma it was -90.5% (active); in the assay on SN12C renal it was 60.4%; in the assay on UO-31 renal it was -6.86% (active); with TK-10 renal, -14% (active). Moreover, the growth in the assay with ACHN renal is 35.7%; with CAKI-1 renal it was 46.6%; in the assay on A498 renal it was 66%; with CCRF-CEM leukemia, -5.93% (active); with MOLT-4 leukemia, -24.1% (active); with SR leukemia it was -37.4% (active).
For `CNc1ncc(-c2ccc(C(F)(F)F)cc2)c(NC2CCCCCC2)n1`, the growth in the assay with HT29 colon was 56.8%; with SNB-75 CNS it was 90.9%; in the assay with SNB-19 CNS it was 85.2%; in the assay with U251 CNS, 58.9%; with PC-3 prostate, 61.8%; in the assay on SK-MEL-5 melanoma it was 74.8%. The growth in the assay on UACC-62 melanoma is 89.9%; with LOX IMVI melanoma, 85.8%; in the assay with SK-MEL-28 melanoma, 88%; with SN12C renal, 84%; with UO-31 renal, 38.4%; in the assay with TK-10 renal, 83.5%. Moreover, the growth in the assay on ACHN renal was 73.1%; in the assay with CAKI-1 renal, 60.9%; in the assay with A498 renal, 83.4%; in the assay with CCRF-CEM leukemia, 70.2%; in the assay on MOLT-4 leukemia, 68.2%; in the assay on SR leukemia, 43.9%.
Consider `O=S(=O)(NCCCNc1nccc(-c2c(-c3ccc(F)cc3)nc3sccn23)n1)c1ccc2ccccc2c1`, for which the growth in the assay on HT29 colon was -7.72% (active); in the assay on SNB-75 CNS, 50.1%; with SNB-19 CNS, 82.4%; with U251 CNS, 27.4%; in the assay on PC-3 prostate, 35.5%; in the assay on SK-MEL-5 melanoma, 43.4%. The growth is 45% with UACC-62 melanoma; 37.3% with LOX IMVI melanoma; 72.6% in the assay on SK-MEL-28 melanoma; 49.2% in the assay on SN12C renal; 13.1% in the assay on UO-31 renal; 35.4% in the assay with TK-10 renal. The growth with ACHN renal was 39%; with CAKI-1 renal, 33.2%; with A498 renal it was 62.4%; with CCRF-CEM leukemia, 28.3%; in the assay with MOLT-4 leukemia it was 35%; in the assay with SR leukemia, 28.5%.
As for `FC(F)(F)c1ccc(-c2cnc(Cl)nc2N2CCC3(CC2)OCCO3)cc1`, the growth in the assay on HT29 colon is 96.9%; in the assay with SNB-75 CNS it was 93.8%; with SNB-19 CNS, 102%; in the assay on U251 CNS it was 85.3%; with PC-3 prostate, 87.2%; in the assay on SK-MEL-5 melanoma, 93.8%. The growth in the assay with UACC-62 melanoma was 96.8%; with LOX IMVI melanoma, 90.4%; with SK-MEL-28 melanoma, 102%; in the assay with SN12C renal, 103%; in the assay on UO-31 renal, 69.5%; with TK-10 renal it was 89.8%. Also, the growth in the assay on ACHN renal was 92.6%; with CAKI-1 renal, 86.5%; with A498 renal it was 75.8%; in the assay with CCRF-CEM leukemia, 91.1%; with MOLT-4 leukemia it was 74%; with SR leukemia, 81.5%.
In the case of `COC(=O)[C@@H]1[C@H](O)[C@H](C)[C@H](O)[C@@](C)(O)/C=C\C=C(C)C(=O)Nc2c(C)c(OC(C)=O)c3c(c2O)C(=O)C(C)=C2OCOC(=C23)C(C)=C[C@@](C)(O)[C@H](O)[C@@H](C)[C@H]1OC(C)=O`, the growth with HT29 colon is 111%; in the assay with SNB-75 CNS, 81.9%; in the assay with SNB-19 CNS, 112%; in the assay on U251 CNS, 104%; in the assay on PC-3 prostate, 22%; in the assay with SK-MEL-5 melanoma, 98%. For the same compound, the growth in the assay with UACC-62 melanoma was 97.8%; in the assay with LOX IMVI melanoma it was 104%; with SK-MEL-2 melanoma, 117%; in the assay on EKVX NSCLC, 108%; in the assay on SN12C renal, 108%; in the assay with UO-31 renal it was 88.7%. Further, the growth is 126% in the assay with TK-10 renal; 110% in the assay on ACHN renal; 100% in the assay with CAKI-1 renal; 120% with A498 renal; 111% with CCRF-CEM leukemia; 95.6% in the assay on MOLT-4 leukemia. Further, the growth with SR leukemia is 92.1%.
As for `CN(C)c1ccc(/C=C/C=N/NC(=O)c2cc(O)c(O)c(O)c2)cc1`, the growth in the assay with HT29 colon is 111%; in the assay with SNB-75 CNS, 81.3%; in the assay on SNB-19 CNS, 79.9%; in the assay with U251 CNS it was 59.7%; with PC-3 prostate it was 85.8%; in the assay with SK-MEL-5 melanoma, 92.9%. Moreover, the growth in the assay with UACC-62 melanoma is 107%; with LOX IMVI melanoma it was 91.4%; with SK-MEL-28 melanoma, 108%; with SN12C renal, 105%; in the assay with UO-31 renal, 65.9%; with TK-10 renal, 101%. The growth in the assay on ACHN renal was 76.8%; with CAKI-1 renal it was 93.4%; in the assay on A498 renal, 88.1%; in the assay on CCRF-CEM leukemia, 16.1%; in the assay with MOLT-4 leukemia it was 48%; in the assay with SR leukemia, 32.9%.
